Measurements as given in PubChem BioAssay (NCI).
The panel holds about 83,000 compounds, 20% with a hit somewhere; the sample as a whole holds those more often.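 Activity criterion: percent growth below 10, measured after cells in 96-well plates were exposed to a single compound concentration for 48 hours.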 A number with no mark means an inactive call. Activity calls are given as the source filed them.

What was measured:
Experiment in all cases: NCI-60 one-dose screen, 48 h (100 = growth as untreated, 0 = no growth, -100 = all killed)
Conditions in all cases: 10 µM unless noted
SK-MEL-2 melanoma = test system: SK-MEL-2 melanoma
EKVX NSCLC = test system: EKVX NSCLC
SN12C renal = test system: SN12C renal
UO-31 renal = test system: UO-31 renal
TK-10 renal = test system: TK-10 renal
ACHN renal = test system: ACHN renal
A498 renal = test system: A498 renal
CCRF-CEM leukemia = test system: CCRF-CEM leukemia
MOLT-4 leukemia = test system: MOLT-4 leukemia
SR leukemia = test system: SR leukemia
RPMI-8226 leukemia = test system: RPMI-8226 leukemia
OVCAR-8 ovarian = test system: OVCAR-8 ovarian
OVCAR-5 ovarian = test system: OVCAR-5 ovarian
OVCAR-4 ovarian = test system: OVCAR-4 ovarian
SK-OV-3 ovarian = test system: SK-OV-3 ovarian
IGROV1 ovarian = test system: IGROV1 ovarian
OVCAR-3 ovarian = test system: OVCAR-3 ovarian
HS 578T breast = test system: HS 578T breast
NCI/ADR-RES ovarian = test system: NCI/ADR-RES ovarian
T-47D breast = test system: T-47D breast

Row | Structure (SMILES) | growth (SK-MEL-2 melanoma) | growth (EKVX NSCLC) | growth (SN12C renal) | growth (UO-31 renal) | growth (TK-10 renal) | growth (ACHN renal) | growth (A498 renal) | growth (CCRF-CEM leukemia) | growth (MOLT-4 leukemia) | growth (SR leukemia) | growth (RPMI-8226 leukemia) | growth (OVCAR-8 ovarian) | growth (OVCAR-5 ovarian) | growth (OVCAR-4 ovarian) | growth (SK-OV-3 ovarian) | growth (IGROV1 ovarian) | growth (OVCAR-3 ovarian) | growth (HS 578T breast) | growth (NCI/ADR-RES ovarian) | growth (T-47D breast)
1 | CCCCCOC(=O)c1ccccc1O | 111% | 94.2% | 105% | 91.2% | 99.5% | 107% | 102% | 99.5% | 97% | 85.1% | 102% | 107% | 105% | 95.9% | 92.2% | 111% | 102% | 103% | 110% | 85.8%
2 | COc1ccc(Cl)c([N+](=O)[O-])c1 | 104% | 103% | 99% | 90.6% | 95.8% | 107% | 113% | 109% | 95.2% | 93.1% | 106% | 106% | 102% | 101% | 98% | 108% | 112% | 105% | 102% | 84%
3 | COc1ccc(-c2cs/c(=N\N=C\c3ccc(O)cc3O)n2/N=C/c2ccc(O)cc2O)cc1 | -28.4% (active) | 7.59% (active) | 4.01% (active) | -65% (active) | -31.3% (active) | -34.3% (active) | -6.11% (active) | 2.63% (active) | -35.3% (active) | 6.76% (active) | -25.9% (active) | -17.1% (active) | 10.6% | -7.88% (active) | -30.8% (active) | -17.2% (active) | -63.5% (active) | 24.1% | -12.4% (active) | -36.8% (active)
4 | CCC[S@@](=O)c1ccc2nc(NC(=O)OC)[nH]c2c1 | 95.1% | 90.2% | 96.4% | 90.9% | 91.9% | 102% | 87.6% | 86.4% | 74.5% | 41.6% | 95% | 77.1% | 102% | 98.9% | 63.6% | 91.3% | 93.5% | 91.2% | 91.5% | 78.1%
5 | C=C(C)[C@@H]1CC[C@]2(C(=O)OCCOCCOCC[P+](c3ccccc3)(c3ccccc3)c3ccccc3)CC[C@]3(C)[C@H](CC[C@@H]4[C@@]5(C)CC[C@H](OC(=O)C(Cl)Cl)C(C)(C)[C@@H]5CC[C@]43C)[C@@H]12 | -45.4% (active) | -15.2% (active) | -46.9% (active) | -45.1% (active) | 15.7% | -79.2% (active) | -28.3% (active) | 4.25% (active) | -8.02% (active) | -32% (active) | -39.3% (active) | 5.47% (active) | 39.3% | -0.899% (active) | -8.97% (active) | 6.43% (active) | -43.9% (active) | 21.3% | 50.2% | -21.2% (active)
6 | Nc1c(C(=O)Nc2ccccn2)sc2nc3c(cc12)CCCC3 | 35.1% | 55.2% | 50.1% | 61.6% | 97.5% | 69.8% | 48.3% | 36.9% | 29.8% | 9.84% (active) | 55.9% | 65% | 77.6% | 74.9% | 42.4% | 55.2% | 23.9% | 39.7% | 28.2% | 43%
7 | CCOC(=O)/C=C1\SC(=Nc2ccc(C#N)cc2)N(CCN2C(=O)/C(=C/C(=O)OCC)SC2=Nc2ccc(C#N)cc2)C1=O | 80.8% | 35.2% | 24.2% | 56.6% | 87.4% | 78.6% | 63.7% | 1.57% (active) | 9.39% (active) | 1.69% (active) | -26.8% (active) | 5.38% (active) | 84.4% | 50.8% | 85.4% | 23.7% | 7.13% (active) | 63.7% | 43.7% | 21.1%
8 | COC(=O)c1ccc2c(c1)NC(=O)[C@@H]1CCCN21 | 95% | 94.1% | 101% | 88.1% | 127% | 103% | 90.4% | 99.5% | 84.1% | 81.5% | 96.6% | 97.5% | 112% | 88.4% | 95.2% | 101% | 102% | 105% | 100% | 86.3%
9 | COc1c(O)cc2oc3cc(O[C@@H]4OC(C)[C@@H](O)[C@H](O)C4O)c(CC=C(C)C)c(O)c3c(=O)c2c1CC=C(C)C (stereo not given in full) | 90.5% | 82% | 99.7% | 80.3% | 92.6% | 102% | 67.9% | 83.5% | 65.1% | 103% | 73.2% | 99.3% | 119% | 102% | 113% | 83.9% | 94.7% | 98.4% | 102% | 86.6%
10 | Nc1ccc(C(=O)Nc2cccc(C(=O)Nc3ccc4c(O)c(N=Nc5ccc(N=Nc6ccc(S(=O)(=O)O)cc6)cc5)c(S(=O)(=O)O)cc4c3)c2)cc1 | 97.5% | 105% | 101% | 88.4% | 97.1% | 106% | 107% | 98.5% | 92.1% | 92.2% | 103% | 110% | 106% | 101% | 101% | 102% | 107% | 106% | 99.2% | 108%
11 | Cc1cc(C)c2nc(Nc3nc(C)c(C)c(=O)[nH]3)nc(C)c2c1 | -25.6% (active) | 12.4% | 20% | 11.1% | 17% | 23.5% | -9.66% (active) | 7.98% (active) | 4.84% (active) | -9.54% (active) | -17.1% (active) | 15.5% | 48.8% | 20.8% | 7.87% (active) | 9.55% (active) | 5.78% (active) | 21.2% | 40.8% | 18.9%
12 | C[C@H]1[C@H](C)CC[C@]2(C(=O)OCCOCCOCC[P+](c3ccccc3)(c3ccccc3)c3ccccc3)CC[C@]3(C)C(=CC[C@@H]4[C@@]5(C)CC[C@H](OC(=O)C(Cl)Cl)C(C)(C)[C@@H]5CC[C@]43C)[C@H]12 | -21.5% (active) | -3.78% (active) | -6.85% (active) | 3.95% (active) | 12.7% | -1.41% (active) | 6.28% (active) | 7.44% (active) | -6.91% (active) | -33.5% (active) | 0.348% (active) | 11% | 37.3% | 6.72% (active) | -0.459% (active) | 15.1% | 16.1% | 38.4% | 69% | 21.8%
13 | CCOc1ccccc1C(=O)/C=C/c1cc2ccccc2[nH]c1=O | 4.96% (active) | -1.6% (active) | -20.9% (active) | -97.7% (active) | 15% | -5.01% (active) | -14.7% (active) | -0.719% (active) | 5.16% (active) | 4% (active) | -12.1% (active) | 7.43% (active) | 5.93% (active) | 32.3% | 18.8% | 1.32% (active) | -30.7% (active) | 60.1% | -4.24% (active) | 4.65% (active)
14 | COCCOCCOCc1n(Cc2ccc3ccccc3c2)c2ccccc2[n+]1Cc1ccc2ccccc2c1 | -18.8% (active) | 47.4% | 11.7% | 81.9% | 3.33% (active) | 93.9% | 12% | 12% | 4% (active) | -39.5% (active) | -6.22% (active) | 9.98% (active) | 21.4% | 17% | 2.88% (active) | -7.12% (active) | 7.16% (active) | 39.9% | 105% | -3.39% (active)
15 | CC(=O)Oc1ccc(O)cc1 | 87.2% | 103% | 99.9% | 91.2% | 112% | 97.8% | 100% | 64.3% | 4.64% (active) | 87.7% | 69.5% | 90% | 115% | 105% | 110% | 107% | 111% | 105% | 91.6% | 118%
16 | COc1ccc2oc(=O)cc(-c3c(C#N)c(N)n4nc(N)c(C#N)c4c3C#N)c2c1 | 91.7% | 100% | 103% | 94.4% | 90.4% | 101% | 113% | 106% | 86% | 115% | 110% | 111% | 96.8% | 111% | 93.2% | 94.4% | 91.9% | 104% | 104% | 84.1%
